In PubChem BioAssay AID1571 (National Center for Advancing Translational Sciences (NCATS), 2009):
Inconclusive results are not listed. Activity calls are given as the source filed them. Calls come from the whole dose curve; as a rule, active = well fitted curve in the direction sought with a large enough effect; inconclusive = small, poorly fitted or top-dose-only effect, or effect the other way; inactive = flat fitted curve, though single readings scatter.

Test: Total Fluorescence Confirmation Counterscreen for Inhibitors of the Interaction of Thyroid Hormone Receptor and Steroid Receptor Coregulator 2, Fluorescein Fluoroprobe
Conditions: TRbeta/SRC2-fluorescein mix, total fluorescence interference; series mostly up to 92.2 µM
Excerpt: NIH Molecular Libraries Probe Production Network [MLPCN] NIH Chemical Genomics Center [NCGC] MLPCN Grant: DK058080 Assay Provider: R. Kip Guy, St. Jude Children's Research Hospital NCGC Assay Overview: Thyroid receptor (TR) regulates many homeostatic processes including basal metabolism, cardiovascular function, body weight, and lipid trafficking. TR modulators are potential therapeutics for obesity and hyperlipidemias but current thyroid analogs have undesirable side effects, particularly cardiac stimulation. To identify inhibitors that specifically prevent the interaction of TR with the steroid receptor coregulator 2 (SRC2), a fluorescence polarization assay was screened (Arnold et al., 2006). This assay detects interaction of the ligand-binding domain of human TRbeta with a fluorescein labeled SRC2 peptide, corresponding to a 20 amino acid region of the nuclear receptor interaction domain. Total fluorescence (555 nm excitation and 632 nm emission) was measured to identify potential fluorescent and light absorbing compounds. Such compounds may be artifacts that interfere with the fluorescence polarization assay. This assay is a confirmation assay for AID 1479. Arnold, L. A.; Estebanez-Perpina, E.; Togashi, M.; Shelat, A.; Ocasio, C. A.; McReynolds, A. C.; Nguyen, P.; Baxter, J. D.; Fletterick, R. J.; Webb, P.; Guy, R. K. A high-throughput screening method to identify small molecule inhibitors of thyroid hormone receptor coactivator binding. Sci STKE 2006, p 13.
NCGC Assay Protocol Summary: For screening, 5 uL/well 0.6 uM TRbeta and 20 nM SRC2 Fluorescein in protein buffer (20mM Tris hydrochloride, 100mM NaCl, 10% glycerol, 1mM EDTA, 0.01% NP-40, 1mM DTT, 1uM T3 and 5% DMSO) was dispensed into black solid 1536-well plates (Grenier) using a solenoid-based dispenser. Following transfer of 23 nL compound or DMSO vehicle by a pin tool, the plates were centrifuged 15 s at 1000 RPM and incubated 5 hr at ambient temperature. The plates were read by an Envision (Perkin Elmer) to detect fluorescence polarization of SRC2 Fluorescein (480 nm excitation and 535 nm emission). Data were normalized to unbound (all components except TRbeta) and bound SRC2 Fluorescein controls. Total fluorescence (TF) was calculated as follows: TF = S + 2P where S and P are fluorescence readings in the parallel and perpendicular channels, respectively. In this assay, we provide % activity data for each concentration as well as potencies for the active compounds.

**Q.** With `O=C(O)CC1OCC=C2CN3CCC45C6=CC(=O)C(=O)C([N+](=O)[O-])=C6NC4C1C2CC35` (stereo not given) as the compound, how does the outcome read?
**A.** The outcome was “inactive”.

**Q.** Which outcome does the source give for `CN1CC[C@@]2(C)c3cc(O)ccc3N(C)C2O1` (stereo not given in full) here?
**A.** Its outcome is “inactive”.

**Q.** Which outcome does the source give for `CCn1nc(-c2cccs2)nc2c(=O)n(C)c(=O)nc1-2` here?
**A.** Its outcome is “inactive”.

**Q.** Which outcome does the source give for `COP(=S)(OC)Oc1ccc([N+](=O)[O-])cc1` here?
**A.** The outcome was “inactive”.

**Q.** For `Cc1[nH]n(-c2ccccc2)c(=O)c1C(c1ccc([N+](=O)[O-])cc1)c1c(C)[nH]n(-c2ccccc2)c1=O`, which outcome is on record?
**A.** The outcome was “inactive”.
